Source: ChEMBL document CHEMBL1961873, “Compounds: GSK PKIS; Assays: Nanosyn kinase panel” (2012)

Experiments:
[1] = target: Rho-associated protein kinase 1 (Homo sapiens) (UniProt Q13464); conditions: at 1 µM;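 also: reported values are mean percent inhibition of ROCK1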
[2] = target: Rho-associated protein kinase 2 (Homo sapiens) (UniProt O75116); conditions: at 0.1 µM
[3] = target: Rho-associated protein kinase 2 (Homo sapiens) (UniProt O75116); conditions: at 1 µM
[4] = target: Ribosomal protein S6 kinase alpha-1 (Homo sapiens) (UniProt Q15418); conditions: at 0.1 µM
[5] = target: Ribosomal protein S6 kinase alpha-1 (Homo sapiens) (UniProt Q15418); conditions: at 1 µM
[6] = target: Ribosomal protein S6 kinase alpha-3 (Homo sapiens) (UniProt P51812); conditions: at 0.1 µM
[7] = target: Ribosomal protein S6 kinase alpha-3 (Homo sapiens) (UniProt P51812); conditions: at 1 µM
[8] = target: Ribosomal protein S6 kinase alpha-2 (Homo sapiens) (UniProt Q15349); conditions: at 0.1 µM
[9] = target: Ribosomal protein S6 kinase alpha-2 (Homo sapiens) (UniProt Q15349); conditions: at 1 µM
[10] = target: Ribosomal protein S6 kinase alpha-6 (Homo sapiens) (UniProt Q9UK32); conditions: at 0.1 µM
[11] = target: Ribosomal protein S6 kinase alpha-6 (Homo sapiens) (UniProt Q9UK32); conditions: at 1 µM
[12] = target: T1, Serine/threonine-protein kinase Sgk1 (Homo sapiens) (UniProt O00141); conditions: at 0.1 µM
T1 sequence (whole entry): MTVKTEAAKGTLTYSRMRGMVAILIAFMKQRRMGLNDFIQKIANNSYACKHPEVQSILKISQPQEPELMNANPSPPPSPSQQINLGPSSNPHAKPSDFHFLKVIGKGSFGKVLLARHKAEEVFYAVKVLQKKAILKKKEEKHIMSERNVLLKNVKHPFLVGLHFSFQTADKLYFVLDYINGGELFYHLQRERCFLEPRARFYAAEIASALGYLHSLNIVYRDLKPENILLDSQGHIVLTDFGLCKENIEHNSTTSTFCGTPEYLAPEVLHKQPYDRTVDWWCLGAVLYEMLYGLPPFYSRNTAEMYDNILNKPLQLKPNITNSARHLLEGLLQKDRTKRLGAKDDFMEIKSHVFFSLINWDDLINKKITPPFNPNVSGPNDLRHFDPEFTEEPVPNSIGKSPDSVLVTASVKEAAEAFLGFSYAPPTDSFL

[13] = target: T1, Serine/threonine-protein kinase Sgk1 (Homo sapiens); conditions: at 1 µM
[14] = target: T2, Serine/threonine-protein kinase Sgk2 (Homo sapiens) (UniProt Q9HBY8); conditions: at 0.1 µM
T2 sequence (whole entry): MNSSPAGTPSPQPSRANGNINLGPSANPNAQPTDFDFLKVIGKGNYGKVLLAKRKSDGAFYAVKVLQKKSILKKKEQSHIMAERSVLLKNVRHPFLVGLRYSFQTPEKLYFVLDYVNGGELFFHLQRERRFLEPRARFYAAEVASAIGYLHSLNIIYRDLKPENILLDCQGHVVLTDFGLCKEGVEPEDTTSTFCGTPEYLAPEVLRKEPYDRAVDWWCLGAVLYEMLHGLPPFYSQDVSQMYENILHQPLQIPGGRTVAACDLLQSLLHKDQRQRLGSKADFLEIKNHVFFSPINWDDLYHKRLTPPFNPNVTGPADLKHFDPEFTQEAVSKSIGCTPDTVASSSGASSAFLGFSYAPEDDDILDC

[15] = target: T2, Serine/threonine-protein kinase Sgk2 (Homo sapiens); conditions: at 1 µM
[16] = target: T3, Serine/threonine-protein kinase Sgk3 (Homo sapiens) (UniProt Q96BR1); conditions: at 0.1 µM
T3 sequence (whole entry): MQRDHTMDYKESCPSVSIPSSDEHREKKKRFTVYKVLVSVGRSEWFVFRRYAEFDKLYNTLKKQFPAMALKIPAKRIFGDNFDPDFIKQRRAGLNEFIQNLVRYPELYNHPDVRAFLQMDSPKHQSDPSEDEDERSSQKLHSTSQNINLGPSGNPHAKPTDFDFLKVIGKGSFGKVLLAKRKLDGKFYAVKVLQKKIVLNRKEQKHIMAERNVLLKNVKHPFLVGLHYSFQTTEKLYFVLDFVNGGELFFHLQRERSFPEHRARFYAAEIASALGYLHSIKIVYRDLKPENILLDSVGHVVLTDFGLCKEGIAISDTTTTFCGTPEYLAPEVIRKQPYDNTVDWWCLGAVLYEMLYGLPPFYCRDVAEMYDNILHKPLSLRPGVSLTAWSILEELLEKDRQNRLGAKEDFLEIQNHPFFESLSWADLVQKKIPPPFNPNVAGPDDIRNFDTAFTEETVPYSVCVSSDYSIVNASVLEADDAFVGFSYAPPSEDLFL

[17] = target: T3, Serine/threonine-protein kinase Sgk3 (Homo sapiens); conditions: at 1 µM
[18] = target: 5'-AMP-activated protein kinase catalytic subunit alpha-1 (Homo sapiens) (UniProt Q13131); conditions: at 0.1 µM
[19] = target: 5'-AMP-activated protein kinase catalytic subunit alpha-1 (Homo sapiens) (UniProt Q13131); conditions: at 1 µM
[20] = target: 5'-AMP-activated protein kinase catalytic subunit alpha-2 (Homo sapiens) (UniProt P54646); conditions: at 0.1 µM;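 also: mean inhibition measured on the AMPK complex of alpha2, beta1 and gamma1 subunits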
Sequence of 5'-AMP-activated protein kinase catalytic subunit alpha-2 (Homo sapiens) (P54646 whole entry, looked up): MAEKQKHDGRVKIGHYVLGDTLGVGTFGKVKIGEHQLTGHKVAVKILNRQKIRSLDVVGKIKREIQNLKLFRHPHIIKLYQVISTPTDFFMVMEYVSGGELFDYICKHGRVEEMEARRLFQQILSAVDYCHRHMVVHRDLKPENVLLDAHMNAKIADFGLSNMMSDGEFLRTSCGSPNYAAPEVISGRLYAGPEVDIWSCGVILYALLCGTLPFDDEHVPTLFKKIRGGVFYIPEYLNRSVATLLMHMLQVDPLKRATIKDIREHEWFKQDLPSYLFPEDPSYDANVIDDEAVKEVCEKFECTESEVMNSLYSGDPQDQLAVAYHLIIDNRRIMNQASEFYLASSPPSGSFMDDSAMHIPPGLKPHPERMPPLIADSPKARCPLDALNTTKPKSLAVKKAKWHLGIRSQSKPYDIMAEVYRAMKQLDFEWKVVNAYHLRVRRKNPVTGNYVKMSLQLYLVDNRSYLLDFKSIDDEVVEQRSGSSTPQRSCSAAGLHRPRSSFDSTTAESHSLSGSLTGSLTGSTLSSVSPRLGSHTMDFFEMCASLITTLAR

Sequence of Ribosomal protein S6 kinase alpha-6 (Homo sapiens) (Q9UK32 whole entry): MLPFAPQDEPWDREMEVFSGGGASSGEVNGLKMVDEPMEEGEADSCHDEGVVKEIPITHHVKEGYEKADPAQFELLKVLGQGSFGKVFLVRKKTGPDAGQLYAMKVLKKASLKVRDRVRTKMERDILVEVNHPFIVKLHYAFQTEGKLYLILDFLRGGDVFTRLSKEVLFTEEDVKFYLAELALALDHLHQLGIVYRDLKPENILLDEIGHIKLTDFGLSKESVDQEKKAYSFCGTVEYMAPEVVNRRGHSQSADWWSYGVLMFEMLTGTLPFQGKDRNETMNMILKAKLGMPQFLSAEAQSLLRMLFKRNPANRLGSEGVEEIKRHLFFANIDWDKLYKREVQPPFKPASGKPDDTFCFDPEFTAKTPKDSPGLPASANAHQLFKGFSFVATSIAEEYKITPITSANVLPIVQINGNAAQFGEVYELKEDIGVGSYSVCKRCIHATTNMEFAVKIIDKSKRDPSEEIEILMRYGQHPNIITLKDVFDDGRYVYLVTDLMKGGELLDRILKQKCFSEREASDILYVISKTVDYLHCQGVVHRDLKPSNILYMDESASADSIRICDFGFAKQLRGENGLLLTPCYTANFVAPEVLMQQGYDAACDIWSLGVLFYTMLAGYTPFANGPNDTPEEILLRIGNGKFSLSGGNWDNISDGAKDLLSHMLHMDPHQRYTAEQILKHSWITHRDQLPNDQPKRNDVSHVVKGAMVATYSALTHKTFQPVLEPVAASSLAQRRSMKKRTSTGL
Sequence of Ribosomal protein S6 kinase alpha-2 (Homo sapiens) (Q15349 whole entry): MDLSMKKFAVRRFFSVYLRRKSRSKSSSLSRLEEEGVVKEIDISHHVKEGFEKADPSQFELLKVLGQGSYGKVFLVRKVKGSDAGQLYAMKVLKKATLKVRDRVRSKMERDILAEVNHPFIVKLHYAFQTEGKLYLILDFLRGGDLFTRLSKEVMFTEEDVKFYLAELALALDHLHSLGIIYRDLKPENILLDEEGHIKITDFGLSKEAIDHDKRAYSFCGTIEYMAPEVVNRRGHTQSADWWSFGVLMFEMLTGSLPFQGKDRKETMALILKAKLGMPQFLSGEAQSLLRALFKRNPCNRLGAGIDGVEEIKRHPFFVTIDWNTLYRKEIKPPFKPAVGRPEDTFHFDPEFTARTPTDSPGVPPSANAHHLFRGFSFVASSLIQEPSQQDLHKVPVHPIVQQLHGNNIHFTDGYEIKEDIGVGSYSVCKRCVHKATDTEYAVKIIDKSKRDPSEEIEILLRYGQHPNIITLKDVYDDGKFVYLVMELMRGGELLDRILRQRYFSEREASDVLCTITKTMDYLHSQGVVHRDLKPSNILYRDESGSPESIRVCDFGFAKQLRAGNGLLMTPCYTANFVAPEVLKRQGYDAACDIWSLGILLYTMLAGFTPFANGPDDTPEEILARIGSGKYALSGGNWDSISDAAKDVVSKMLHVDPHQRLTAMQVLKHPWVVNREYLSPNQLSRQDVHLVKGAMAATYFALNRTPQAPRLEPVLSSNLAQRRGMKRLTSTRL
Sequence of 5'-AMP-activated protein kinase catalytic subunit alpha-1 (Homo sapiens) (Q13131 whole entry, looked up): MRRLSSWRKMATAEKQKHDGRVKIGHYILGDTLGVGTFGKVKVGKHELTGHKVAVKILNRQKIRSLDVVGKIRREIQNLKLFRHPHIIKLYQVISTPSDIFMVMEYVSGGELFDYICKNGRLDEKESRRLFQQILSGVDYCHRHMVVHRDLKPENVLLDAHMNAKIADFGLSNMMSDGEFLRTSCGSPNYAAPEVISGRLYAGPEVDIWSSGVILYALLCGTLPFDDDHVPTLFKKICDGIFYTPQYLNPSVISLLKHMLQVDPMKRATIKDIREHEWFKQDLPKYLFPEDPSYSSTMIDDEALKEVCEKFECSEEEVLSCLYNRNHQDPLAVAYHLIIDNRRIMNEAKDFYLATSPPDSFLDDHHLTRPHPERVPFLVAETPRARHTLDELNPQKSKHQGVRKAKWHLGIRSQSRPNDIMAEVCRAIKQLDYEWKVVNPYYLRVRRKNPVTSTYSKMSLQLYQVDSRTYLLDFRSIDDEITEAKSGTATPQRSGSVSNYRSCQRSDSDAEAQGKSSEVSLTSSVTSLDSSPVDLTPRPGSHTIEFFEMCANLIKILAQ
Sequence of Rho-associated protein kinase 1 (Homo sapiens) (Q13464 2-1354 limits assumed): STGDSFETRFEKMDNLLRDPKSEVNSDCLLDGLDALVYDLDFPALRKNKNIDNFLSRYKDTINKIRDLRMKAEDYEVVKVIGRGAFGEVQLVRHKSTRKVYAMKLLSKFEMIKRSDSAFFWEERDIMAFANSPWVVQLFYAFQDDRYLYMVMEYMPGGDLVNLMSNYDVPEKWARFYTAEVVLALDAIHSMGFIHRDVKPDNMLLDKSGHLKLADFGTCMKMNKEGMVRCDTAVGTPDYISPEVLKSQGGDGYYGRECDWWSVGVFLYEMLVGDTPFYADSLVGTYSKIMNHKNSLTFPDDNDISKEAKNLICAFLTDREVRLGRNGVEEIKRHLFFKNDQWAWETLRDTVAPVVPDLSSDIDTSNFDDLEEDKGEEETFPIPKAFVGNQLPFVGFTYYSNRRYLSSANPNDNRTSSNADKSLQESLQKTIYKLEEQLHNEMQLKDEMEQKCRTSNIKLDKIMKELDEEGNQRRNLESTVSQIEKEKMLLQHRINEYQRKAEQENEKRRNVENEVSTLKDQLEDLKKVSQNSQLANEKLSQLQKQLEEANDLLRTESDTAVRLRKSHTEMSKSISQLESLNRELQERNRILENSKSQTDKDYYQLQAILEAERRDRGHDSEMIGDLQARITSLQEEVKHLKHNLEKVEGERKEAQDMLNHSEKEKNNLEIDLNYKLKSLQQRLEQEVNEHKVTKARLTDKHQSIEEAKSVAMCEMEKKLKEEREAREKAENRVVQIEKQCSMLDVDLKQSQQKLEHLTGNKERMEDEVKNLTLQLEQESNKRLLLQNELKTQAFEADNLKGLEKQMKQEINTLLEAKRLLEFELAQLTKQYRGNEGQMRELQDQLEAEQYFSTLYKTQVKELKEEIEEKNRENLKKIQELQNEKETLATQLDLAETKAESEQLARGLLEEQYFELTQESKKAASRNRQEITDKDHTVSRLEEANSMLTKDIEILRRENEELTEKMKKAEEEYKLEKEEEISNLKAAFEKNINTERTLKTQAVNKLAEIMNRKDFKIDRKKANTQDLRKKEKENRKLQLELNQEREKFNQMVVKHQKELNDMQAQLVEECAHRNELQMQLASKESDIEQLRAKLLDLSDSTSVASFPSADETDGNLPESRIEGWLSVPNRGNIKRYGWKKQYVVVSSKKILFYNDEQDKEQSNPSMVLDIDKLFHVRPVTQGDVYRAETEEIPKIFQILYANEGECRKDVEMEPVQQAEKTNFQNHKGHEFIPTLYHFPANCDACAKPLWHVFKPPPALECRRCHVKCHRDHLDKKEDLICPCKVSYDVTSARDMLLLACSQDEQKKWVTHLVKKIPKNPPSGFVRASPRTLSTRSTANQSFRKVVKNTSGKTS
Sequence of Ribosomal protein S6 kinase alpha-3 (Homo sapiens) (P51812 whole entry): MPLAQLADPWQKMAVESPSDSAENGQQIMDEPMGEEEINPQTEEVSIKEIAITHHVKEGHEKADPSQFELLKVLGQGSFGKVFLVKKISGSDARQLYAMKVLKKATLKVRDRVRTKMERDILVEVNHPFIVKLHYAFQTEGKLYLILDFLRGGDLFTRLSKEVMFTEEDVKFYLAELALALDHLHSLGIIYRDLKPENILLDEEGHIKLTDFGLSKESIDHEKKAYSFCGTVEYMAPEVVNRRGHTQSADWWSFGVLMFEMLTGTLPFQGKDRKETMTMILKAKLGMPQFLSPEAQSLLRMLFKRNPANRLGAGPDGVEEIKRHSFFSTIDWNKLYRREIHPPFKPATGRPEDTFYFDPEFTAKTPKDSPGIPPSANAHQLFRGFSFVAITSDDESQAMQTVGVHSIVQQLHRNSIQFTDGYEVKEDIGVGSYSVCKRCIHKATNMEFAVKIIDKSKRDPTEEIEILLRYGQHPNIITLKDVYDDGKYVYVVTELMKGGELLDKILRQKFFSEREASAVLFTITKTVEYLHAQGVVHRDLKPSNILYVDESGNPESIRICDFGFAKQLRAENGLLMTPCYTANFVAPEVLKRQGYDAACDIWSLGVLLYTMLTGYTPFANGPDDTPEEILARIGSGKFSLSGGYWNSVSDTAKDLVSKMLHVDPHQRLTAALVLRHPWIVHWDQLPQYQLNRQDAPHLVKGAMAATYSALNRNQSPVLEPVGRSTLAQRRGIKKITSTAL

| SMILES | inhibition [1] [%] | inhibition [2] [%] | inhibition [3] [%] | inhibition [4] [%] | inhibition [5] [%] | inhibition [6] [%] | inhibition [7] [%] | inhibition [8] [%] | inhibition [9] [%] | inhibition [10] [%] | inhibition [11] [%] | inhibition [12] [%] | inhibition [13] [%] | inhibition [14] [%] | inhibition [15] [%] | inhibition [16] [%] | inhibition [17] [%] | inhibition [18] [%] | inhibition [19] [%] | inhibition [20] [%] |
| --- | --- | --- | --- | --- | --- | --- | --- | --- | --- | --- | --- | --- | --- | --- | --- | --- | --- | --- | --- | --- |
| NC(=O)c1cc(-c2ccc(F)cc2)cc(-c2ccncc2)c1N | 1.76 | 2.33 | 6.23 | 1.16 | 2.59 | 0.17 | 1.79 | 1.82 | 2.97 | 0.55 | 0.89 | 3.79 | 4.51 | 1.44 | 2.58 | 3.22 | 5.96 | 2.78 | 2.57 | 2.54 |
| COC(=O)Nc1nc2ccc(Sc3ccc(NC(=O)Nc4cc(C(F)(F)F)ccc4F)cc3)cc2[nH]1 | -0.72 | 0.53 | -0.19 | -0.4 | 0.24 | -0.27 | -1.87 | 47.7 | 2.97 | 48.6 | 0.24 | 0.54 | 4.52 | 0.41 | 0.74 | -0.29 | 0.03 | 0.86 | 0.23 | -4.11 |
| O=C(Nc1ccc(Oc2ccc3[nH]c(NC(=O)c4ccccc4)nc3c2)cc1)Nc1cc(C(F)(F)F)ccc1F | 6.36 | 3.35 | 8.83 | 1.17 | 5.03 | 0.81 | 1.47 | 3.12 | 20.5 | 1.69 | 2.72 | 1.68 | 3.96 | 2.66 | 4.13 | 1.78 | 2.24 | 2.87 | 2.98 | 0.79 |
| NS(=O)(=O)c1ccc(Nc2cc(-c3ccc(O)c(F)c3)n[nH]2)cc1 | 1.73 | -1.97 | 3.32 | 4.13 | 32.6 | 13.1 | 56.4 | 16.5 | 63.5 | 13.4 | 59.5 | -0.99 | 3.11 | -0.41 | 3.07 | 0.2 | -0.29 | 0.53 | 15.2 | 0.54 |
| CCN(CC)Cc1ccc(Nc2nccc(-c3cnn4ncccc34)n2)cc1 | 9.36 | 2.02 | 13.7 | 0.21 | 2.52 | -0.63 | 2.49 | 2.26 | 3.81 | 0.43 | 9.62 | 1.11 | 7.61 | 3.89 | 4.57 | 3.92 | 2.8 | 3.26 | 9.99 | 7.01 |
| C[C@@H](Oc1cc(-n2cnc3ccc(OC4CCN(C)CC4)cc32)sc1C(N)=O)c1ccccc1Cl | 5.39 | 1.57 | 5.08 | 2.3 | 12.4 | 3.29 | 21.8 | 4.54 | 20.2 | 7.23 | 40.4 | 1.16 | 1.49 | 2.92 | 1.45 | 3.29 | 2.26 | 5.35 | 21.6 | 5.98 |
| Fc1ccc(-c2c(-c3ccncc3)nc3n2CCS3)cc1 | 13.8 | 11.2 | 16.1 | 3.39 | 6.17 | 3.04 | 6 | 2.43 | 3.27 | 1.3 | 2.25 | 3.2 | 4.05 | 1.42 | 3.7 | 1.96 | 5.06 | 3.33 | 6.81 | 3.93 |
| CS(=O)(=O)CCNCc1ccc(-c2ccc3ncnc(Nc4ccc(OCc5ccccc5)c(Br)c4)c3c2)o1 | 2.16 | 0.72 | 1.26 | -0.49 | 0.36 | -0.55 | -1.39 | 1.5 | 1.01 | -0.12 | -1.41 | 1.16 | 0.22 | 2.67 | 1.45 | 3.29 | 3.35 | 2.94 | 1.46 | 1.41 |
| CCS(=O)(=O)c1ccc(OC)c(Nc2ncc(-c3ccccc3Cl)o2)c1 | -0.3 | 1.15 | 2.53 | 1.95 | 5.76 | 0.57 | 4.01 | 0.2 | 4.26 | 2.01 | 3.92 | -0.42 | 2.5 | -1.58 | -2.15 | -0.26 | -1.36 | 1.54 | 0.82 | -1.8 |
| COc1cc2ncn(-c3cc(OCc4cccs4)c(C(N)=O)s3)c2cc1OC | 2.63 | 3.91 | 11.3 | 4.14 | 12.6 | 3.71 | 11.8 | 2.98 | 9.31 | 1.53 | 9.08 | 5.73 | 8.78 | 4.34 | 10.6 | 5.06 | 6.9 | 3.16 | 12.8 | 3.12 |
| Cc1ccc(C(=O)NC(C)C)cc1-c1ccc(C(=O)NCC2CC2)cc1 | -0.1 | -1.71 | -1.76 | 1.38 | -0.32 | 1.65 | 1.68 | -0.25 | 0.47 | -0.44 | 0.59 | 0.01 | -0.09 | -3.55 | -7.09 | -5.05 | -2.17 | -1.19 | -1.42 | -0.98 |
| CN(C)CCOc1ccc(-c2cc(-c3ccc4c(c3)CCC4=NO)c(-c3ccncc3)o2)cc1 | -1.5 | -2.12 | -0.39 | -0.55 | -1.02 | -0.48 | -0.08 | -0.08 | 0.83 | -0.45 | -1.99 | 1.28 | 0.73 | -2.26 | 2.64 | 1.69 | -4.66 | -1.39 | -0.8 | 0.73 |
